SENP8 block-1 = human SENP8 protease inhibitors, primary screen, biochemical, fluorescence, Nedd8 protein substrate, uHTS; recombinant SENP8; inhibition, % at 20 µM; hit rate 0.64% among 360,000; AID 602440, 2012; in the data active = inhibition mostly above about 40%, no sharp cut-off; inactive = mostly below about 27%
HSP90 refold inh = HSP90 inhibitors, primary screen, cell lysate, luminescence; inhibition, % at 5.6 µM; hit rate 0.91% among 290,000; Rabbit reticulocyte lysate, luciferase refolding luminescence, 3 h; Heat shock protein HSP 90 (rabbit reticulocyte lysate; luciferase refolding); AID 1789, 2009;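 active = inhibition above the screen-wide mean plus 3 SD, computed separately per campaign, cut at about 16% in these data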;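 note: 0% = DMSO wells and 100% = 60 µM geldanamycin wells; inhibitors lower the luminescence because luciferase stays unfolded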
SENP7 block = SENP7 protease inhibitors, primary screen, biochemical, luminescence, uHTS. Sentrin-specific protease 7 (Homo sapiens), Q9BQF6. recombinant SENP7, Z-RLRGG-aminoluciferin luminescence, 40 min. inhibition, % at 5 µM. hit rate 1.5% among 330,000;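 active = inhibition above about 50% at the single test dose, limit read from the data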;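 note: plate controls were DMSO with enzyme for no effect and no enzyme buffer wells for full effect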
SENP8 block-2 = SENP8 protease inhibitors, primary screen, biochemical, luminescence; Sentrin-specific protease 8 (Homo sapiens), Q96LD8; AID 2540, 2010; purified SENP8, Z-RLRGG-aminoluciferin cleavage; inhibition, % at 10 µM; hit rate 1.2% among 330,000; in the data active = inhibition above about 50%
SENP6 inh = SENP6 protease inhibitors, primary screen, biochemical, luminescence, uHTS; Sentrin-specific protease 6 (Homo sapiens), Q9GZR1; Recombinant SENP6 catalytic domain, aminoluciferin luminescence; inhibition, % at 10 µM; hit rate 1.8% among 330,000;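 active = inhibition above about 50% at the single tested dose, limit read from the data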;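 note: plate controls were DMSO wells with enzyme for no effect and DMSO wells lacking enzyme for full effect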
Target sequence (Q9GZR1 628-1112 limits assumed): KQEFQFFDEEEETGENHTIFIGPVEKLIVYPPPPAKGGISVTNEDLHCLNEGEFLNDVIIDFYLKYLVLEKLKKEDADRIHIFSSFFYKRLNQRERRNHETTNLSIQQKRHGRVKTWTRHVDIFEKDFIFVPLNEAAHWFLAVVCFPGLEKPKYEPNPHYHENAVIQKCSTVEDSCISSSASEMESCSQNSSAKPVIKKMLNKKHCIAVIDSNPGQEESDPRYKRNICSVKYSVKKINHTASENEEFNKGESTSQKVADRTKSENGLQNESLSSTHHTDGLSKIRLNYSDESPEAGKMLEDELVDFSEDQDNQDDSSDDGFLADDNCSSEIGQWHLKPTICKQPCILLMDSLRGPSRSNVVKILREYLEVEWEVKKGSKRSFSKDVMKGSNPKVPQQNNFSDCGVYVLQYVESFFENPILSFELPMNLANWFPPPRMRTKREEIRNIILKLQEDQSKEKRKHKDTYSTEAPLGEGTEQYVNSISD
SENP8 confirm = SENP8 protease inhibitors, retest, confirmation, biochemical, luminescence, single concentration | shares compounds with SENP7 block | Recombinant SENP8, Z-RLRGG-aminoluciferin luminescence, 60 min | inhibition, % at 12.5 µM | hit rate 40% among 6,200 | AID 488912, 2010;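 active = mean inhibition across replicates above about 50%, limit read from the data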
SENP6 confirm = SENP6 protease inhibitors, confirmation, biochemical, luminescence, single concentration; recombinant SENP6, Z-RLRGG-aminoluciferin luminescence; shares compounds with SENP7 block; hit rate 58% among 6,200; AID 488915, 2010; inhibition, % at 12.5 µM
SENP7 conf = SENP7 protease inhibitors, retest, confirmation, biochemical, luminescence, single concentration. shares compounds with SENP7 block. recombinant SENP7, Z-RLRGG-aminoluciferin luminescence, 40 min. hit rate 69% among 6,200. inhibition, % at 12.5 µM
Casp3 select = caspase-3 protease inhibitors, confirmation, selectivity assay for SENP inhibitor project, biochemical, single concentration. shares compounds with SENP7 block. purified caspase-3, Z-DEVD-aminoluciferin luminescence, 60 min. inhibition, % at 12.5 µM. hit rate 60% among 6,200. AID 488918, 2010;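 active = mean inhibition above about 50%, limit read from the data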;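 note: plate controls were enzyme with DMSO for no effect and wells without caspase-3 for full effect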
SENP luc ctr = counter-screen for SENP inhibitors: luminescence interference. Pre-incubated SENP8/Z-RLRGG-aminoluciferin, luciferase luminescence interference. hit rate 39% among 6,200. inhibition, % at 12.5 µM. shares compounds with SENP7 block;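 active = mean inhibition above about 50% when retested at one dose, limit read from the data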;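 note: plate controls were DMSO wells with completed reaction for no effect and substrate without enzyme for full effect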
Active calls of the source: *; i = inactive; . = no result shown. In the library only some 2.7% were active in any assay of this set; here they are far more common.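 Rule for the calls, unless noted: active = mean inhibition above about 50% in the one-dose retest (limit read from the data); inactive = the rest.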

SMILES	SENP8 block-1	HSP90 refold inh	SENP7 block	SENP8 block-2	SENP6 inh	SENP8 confirm	SENP6 confirm	SENP7 conf	Casp3 select	SENP luc ctr
COC(=O)c1ccsc1NC(=O)CCc1ccccc1	2	-1	87*	87*	88*	90*	91*	100*	91*	66*
Cc1cccc(C)c1OCC(O)Cn1ccnc1C (configuration not stated)	16	.	7	2	6	.	.	.	.	.
O=C(CCN1C(=O)/C(=C/c2ccc(Cl)cc2)SC1=S)Nc1cccc(C(=O)O)c1	18	5	5	34	8	.	.	.	.	.
CCOC(=O)N1CCN(c2cc3nccnc3cc2F)CC1	-189	1	-1	-1	-13	.	.	.	.	.
COc1ccc2cc1Oc1ccc(cc1)C[C@H]1c3cc(c(OC)cc3CCN1C)Oc1c(OC)c(OC)cc3c1[C@@H](C2)N(C)CC3	76*	.	27	34	58*	10	2	0	5	0
CCOc1ccc(Nc2nc(N)nc(CCl)n2)cc1	16	10	44	8	25	.	.	.	.	.
CC1CCCN(C(=O)Cn2c3ccccc3c3nc4n(c(=O)c32)CCS4)C1 (configuration not stated)	-177	0	4	-4	-10	.	.	.	.	.
Brc1ccc(-n2cnc(-c3ccccc3)c2)cc1	8	4	79*	69*	71*	61*	62*	92*	59*	18
CCOC(=O)c1sc(N)c(C#N)c1CSc1nc2ccc(OCC)cc2[nH]1	13	1	3	0	2	.	.	.	.	.
O=C(CCCc1ccccc1)c1ccccc1	11	13	60*	59*	80*	-6	46	86*	40	11
Cc1ccc(N/C=C/C(=O)c2cccs2)cc1C	-143	1	83*	85*	88*	91*	92*	100*	84*	85*
COc1cc(C(=O)N=c2sc3c(C)ccc(OC)c3n2C)cc(OC)c1OC	-397	1	77*	8	24	7	6	23	0	-11
CSc1nc2ccc(NC(=O)C3=NNC(=O)CC3)cc2s1	-11	0	4	1	3	.	.	.	.	.
COc1ccc(-c2cn3cc(C)ccc3n2)cc1Br	-366	8	86*	82*	91*	38	87*	99*	86*	26
C/C(=C1/C(=O)N(c2ccc([N+](=O)[O-])cc2)N=C1c1ccccc1)N(C)C	.	-4	9	13	14	.	.	.	.	.
CCc1ccc(/C=C2/SC(=S)N(CCC(=O)Nc3cccc(C(=O)O)c3)C2=O)cc1	21*	-2	52*	79*	38	28	24	22	32	17
COc1cccc2sc3ccc(C#CC4(O)CCCCC4)cc3c(=O)c12	-320	8	88*	89*	93*	91*	95*	100*	82*	46
O=C(COC(=O)Cn1nnc2ccccc21)Nc1ccccc1Br	17	-1	-4	0	10	.	.	.	.	.
Cc1cc(C)c(C(=O)Nc2ccc3c(c2)OCCO3)c(C)c1	23	.	.	.	.	.	.	.	.	.
Cc1[nH]c2ccccc2c1C(=O)CSC(=S)N1CCCCC1	-1	-4	-7	-17	-39	.	.	.	.	.
COCCNC(=O)/C(C#N)=C/c1ccc(O)cc1	7	-3	82*	77*	92*	12	79*	96*	83*	80*
NC(=O)C[C@H](NC(=O)c1ccc(Cl)cc1)C(=O)OCc1ccccc1	15	.	-5	-1	-13	.	.	.	.	.
O=C(Nc1nc2ccc(S(=O)(=O)N3CCCC3)cc2s1)c1cccs1	-301	1	1	-7	26	.	.	.	.	.
O=C(Nc1ccc(Cl)cc1Cl)C1=Cc2ccccc2OC1	-83	2	51*	38	43	-19	27	31	34	0
COc1cccc(NC(=O)c2ccc3snnc3c2)c1	33	0	58*	48	64*	56*	52*	84*	75*	64*
SMILES	SENP8 block-1	HSP90 refold inh	SENP7 block	SENP8 block-2	SENP6 inh	SENP8 confirm	SENP6 confirm	SENP7 conf	Casp3 select	SENP luc ctr
Cc1ccc(-c2nnc(-c3ccccc3)o2)cc1Br	4	-1	75*	28	59*	20	19	24	41	9
COc1ccc(CN2C(=O)Cc3c2nc(N)c2c(N)nc(N4CCOCC4)c(C#N)c32)cc1	-446	15	27	30	66*	-6	-1	-10	1	1
COc1cc(C2CC(=O)Nc3ccccc3S2)cc(OC)c1OC (configuration not stated)	12	0	-2	-1	8	.	.	.	.	.
Clc1ccc(-c2cn3cc(Br)ccc3n2)cc1Cl	-13	-1	28	59*	63*	-11	23	-11	28	-16
COCCn1c(C)cc(C(=O)COC(=O)c2ccc(Br)o2)c1C	4	4	41	35	51*	44	40	80*	73*	64*
O=C(Nc1cccc2c1CCCC2)c1cccc(F)c1	6	1	-5	-4	8	.	.	.	.	.
O=C(Nc1ccccc1)c1ccccc1O	-146	1	6	-12	6	.	.	.	.	.
Oc1ccccc1-c1cc(-c2ccccc2)n[nH]1	18	.	94*	93*	95*	95*	96*	101*	74*	89*
C=CCOC(=O)N1CCC2CC1c1c(-c3ccc(C(F)(F)F)cc3)cccc12 (configuration not stated)	9	.	.	.	.	.	.	.	.	.
Cc1nc(C)c(-c2csc(Nc3ccc(F)cc3)n2)s1	-14	0	1	-2	-1	.	.	.	.	.
Cc1cccc(-c2nsc(SCC(=O)N3CCCC3)n2)c1	33	4	67*	49	80*	59*	65*	87*	77*	55*
COC(=O)Cc1ccc(NC(=O)c2ccc(Br)o2)cc1	11	-1	32	26	51*	37	31	68*	70*	49
Fc1cccc(Nc2ncnc3sccc23)c1	-9	-1	-7	-17	-12	.	.	.	.	.

Screens from PubChem BioAssay.
